This passage reports Potency and viability results from PubChem BioAssay (NCATS).

Test [1] is described as follows: Quantitative High-Throughput drug screen in 47 multiple myeloma cell lines against the NCATS MIPE library collection: MM1R_ATCC cell viability assay (AID 1918981). Also: nearly all actives have a fitted effect of over 35% in size. In outline:
(§1)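 Readout: median RLU from CellTiter-Glo after 5 min at room temperature. Preceding step was 48 h drug treatment of 500 cells/well at 37 °C, 5% CO2, with DMSO-only and media-only control wells.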

Test [2] in a line: Quantitative High-Throughput drug screen in 47 multiple myeloma cell lines against the NCATS MIPE library collection: LP1_DSMZ cell viability assay (AID 1918982). Also: nearly all actives have a fitted effect of over 35% in size. In outline:
as §1

Test [3] in a line: Quantitative High-Throughput drug screen in 47 multiple myeloma cell lines against the NCATS MIPE library collection: KMS34_JCRB cell viability assay (AID 1918985). Also: nearly all actives have a fitted effect of over 40% in size. In outline: as §1
Test [4] can be described thus: Quantitative High-Throughput drug screen in 47 multiple myeloma cell lines against the NCATS MIPE library collection: OPM1_PLB cell viability assay (AID 1918989). Also: nearly all actives have a fitted effect of over 40% in size. In outline:
as §1

The nature of test [5]: Quantitative High-Throughput drug screen in 47 multiple myeloma cell lines against the NCATS MIPE library collection: U266_ATCC cell viability assay (AID 1919864). Also: nearly all actives have a fitted effect of over 35% in size. In outline: as §1
Test [6] is described as follows: Quantitative High-Throughput drug screen in 47 multiple myeloma cell lines against the NCATS MIPE library collection: SKMM1_PLB cell viability assay (AID 1919863). Also: nearly all actives have a fitted effect of over 35% in size. As to viability: series mostly up to about 46 µM. Conditions: SKMM1 myeloma viability, CellTiter-Glo ATP, 48 h; viability: stronger effect = lower value. Put shortly: as §1
A short description of test [7]: Quantitative High-Throughput drug screen in 47 multiple myeloma cell lines against the NCATS MIPE library collection: KMS28PE_JCRB cell viability assay (AID 1918983). Also: nearly all actives have a fitted effect of over 35% in size. Put shortly: as §1
Test [8] in a line: Quantitative High-Throughput drug screen in 47 multiple myeloma cell lines against the NCATS MIPE library collection: L363_DSMZ cell viability assay (AID 1918984). Also: nearly all actives have a fitted effect of over 40% in size. Put shortly:
as §1

The nature of test [9]: Quantitative High-Throughput drug screen in 47 multiple myeloma cell lines against the NCATS MIPE library collection: OCIMY5_PLB cell viability assay (AID 1918988). Also: nearly all actives have a fitted effect of over 65% in size. Put shortly: as §1
Test [10] can be described thus: Quantitative High-Throughput drug screen in 47 multiple myeloma cell lines against the NCATS MIPE library collection: OCIMY7_PLB cell viability assay (AID 1918987). Also: nearly all actives have a fitted effect of over 65% in size. In outline:
as §1

Records with an inconclusive call do not appear. Values without a mark were called inactive. Activity calls are given as the source filed them. Calls follow the shape of the dose curve; as a rule, active = well fitted cell-killing curve with a large enough effect; inconclusive = small, poorly fitted or top-dose-only effect, or effect the other way; inactive = no such curve, though single readings can be large or run the other way.
Potency is read from the fitted curve at half-maximal effect.

With `CN(C)[C@@H]1C(=O)C(C(N)=O)=C(O)[C@@]2(O)C(=O)C3=C(O)c4c(O)cccc4[C@@](C)(O)[C@H]3[C@H](O)[C@@H]12`, the Potency entry in test [1], in test [2] and in [4] was “inactive” each time. Further, the Potency in [3] is 3.72 µM (active); in test [5] it was 18.7 µM (active).
As to `CC1=NN=C(c2ccc(N)cc2)c2cc3c(cc2C1)OCO3`, the Potency entry in test [1], in test [2] and in [4] was “inactive” in each case. Further, the viability in test [6] is 125%.
As for `CCCC[N+]1(C)[C@H]2CC(OC(=O)[C@H](CO)c3ccccc3)C[C@H]1[C@H]1O[C@H]12` (stereo partly specified), the Potency entry in test [1], in [2], in test [7], in test [8], in [3] and in test [9] was “inactive” throughout. In addition, the Potency result in test [4] and in test [5] was “inactive” in each case.
On to `COCC1(CO)C(=O)C2CCN1CC2` (stereo unspecified), for which the Potency in test [1] was 0.469 µM (active); in test [2], 2.64 µM (active); in test [7], 18.7 µM (active); in test [8], 3.32 µM (active); in test [3], 0.59 µM (active); in test [10], 0.469 µM (active). Besides, the Potency in test [9] is 2.64 µM (active); in test [4], 2.09 µM (active); in test [6], 6.62 µM (active); in [5], 2.96 µM (active).
Consider `CC[C@@H]1[C@@H](C)O[C@@](O)([C@@H](C)[C@H](O)[C@H](C)[C@H]2OC(=O)C=CC=C[C@@H](C)[C@@H]([C@@H](C)[C@@H](O)[C@H](C)[C@@]3(O)C[C@H](O[C@H]4C[C@H](O)[C@H](O)[C@H](C)O4)[C@H](CC)[C@@H](C)O3)OC(=O)C=CC=C[C@@H]2C)C[C@H]1O[C@H]1C[C@H](O)[C@H](O)[C@H](C)O1`, for which the Potency in test [1] was 0.526 µM (active); in test [2] it was 0.59 µM (active); in [7], 0.372 µM (active); in [8] it was 0.372 µM (active); in [3], 0.935 µM (active); in test [4] it was 1.05 µM (active).
`CC(=Cc1csc(C)n1)[C@@H]1C[C@H]2O[C@@H]2CCC[C@H](C)[C@@H](O)[C@@H](C)C(=O)C(C)(C)[C@@H](O)CC(=O)O1`: the Potency entry in test [1], in test [2], in test [7] and in [3] was “inactive” throughout.
On to `NC1=NC(=O)N2CC12` (stereo unspecified), for which the Potency entry in test [1], in [2] and in test [3] was “inactive” each time. The Potency in test [8] is 9.35 µM (active).
For the compound `O=C(Oc1ccc([N+](=O)[O-])cc1)N1CCC(C(O)(c2ccc3c(c2)OCO3)c2ccc3c(c2)OCO3)CC1`, the Potency result in [1], in test [2], in [7], in [3] and in [9] was “inactive” each time.
On to `C[C@@H]1CC[C@H]2[C@@H](C)C(=O)O[C@@H]3O[C@@]4(C)CC[C@H]1[C@]32OO4`, for which the Potency entry in [1], in test [2], in test [7], in test [8] and in test [5] was “inactive” throughout. Further, the Potency in test [3] is 2.96 µM (active); in test [10], 1.87 µM (active). Moreover, the viability in test [6] is 103%.
With `c1ccc(CCCN2CCN(CCOC(c3ccccc3)c3ccccc3)CC2)cc1`, the Potency in test [1] was 23.5 µM (active); in test [2] it was 20.9 µM (active); in test [3], 26.4 µM (active); in test [9], 20.9 µM (active); in test [4], 20.9 µM (active); in test [6], 20.9 µM (active). Moreover, the Potency in test [5] was 23.5 µM (active). For the same compound, the Potency entry in test [8] was “inactive”.
For the compound `CC1=C(O)C(=O)C=C2C1=CC=C1[C@@]2(C)CC[C@@]2(C)[C@@H]3C[C@](C)(C(=O)O)CC[C@]3(C)CC[C@]12C`, the Potency in test [1] is 0.469 µM (active); in [2], 0.833 µM (active); in test [7], 0.833 µM (active); in [8], 0.662 µM (active); in test [3], 0.743 µM (active); in [9], 0.296 µM (active). Further, the values for the Potency in test [4], in [6] and in [5] were 0.743 µM (active), 1.05 µM (active) and 0.743 µM (active), respectively.
For `CC(C)[C@H]1C(=O)N[C@H](CO)Cc2c[nH]c3cccc(c23)N1C`, the Potency result in [1], in test [8], in [3], in test [9] and in test [5] was “inactive” throughout. Also, the Potency was 0.264 µM (active) in test [7] and 0.372 µM (active) in [4].
As to `Oc1ccc2c3c1O[C@H]1c4[nH]c5c(c4C[C@@]4(O)[C@@H](C2)N(CC2CC2)CC[C@]314)C[C@@]1(O)[C@H]2Cc3ccc(O)c4c3[C@@]1(CCN2CC1CC1)[C@H]5O4`, the Potency entry in [1], in [2], in [7], in test [8], in test [3] and in test [4] was “inactive” each time.
Consider `CCN1C[C@]2(OC(=O)c3ccccc3NC(C)=O)CC[C@H](OC)[C@@]34[C@H]5CC6[C@@H](OC)C[C@](O)(C(C[C@@H]23)[C@@H]14)[C@@]5(O)[C@@H]6OC`, for which the Potency result in test [1], in test [2], in test [7], in [8], in test [4] and in test [5] was “inactive” each time.
Regarding `Cc1[nH]nc2ccc(-c3cncc(OC[C@@H](N)Cc4c[nH]c5ccccc45)c3)cc12`, the Potency in [1] was 1.48 µM (active); in test [2] it was 1.66 µM (active); in test [7], 0.833 µM (active); in [3], 1.32 µM (active); in test [4] it was 1.18 µM (active); in test [6] it was 5.9 µM (active). Further, the Potency in [5] was 0.0833 µM (active). Moreover, in test [8], the Potency entry was “inactive”.
In the case of `CCOC(=O)c1cncn1[C@H](C)c1ccccc1`, the Potency entry in test [1], in [2], in test [9] and in [5] was “inactive” throughout. Further, in [6], the Potency was 7.43 µM (active).
`C=C[C@@H]1CN2CCC1C[C@H]2[C@H](O)c1ccnc2ccccc12` (stereo partly specified): the Potency was 26.4 µM (active) in test [1]; 10.5 µM (active) in test [2]; 14.8 µM (active) in test [7]; 16.6 µM (active) in [4]; 20.9 µM (active) in test [5].
With `CC[C@@]1(O)C(=O)OCc2c1cc1n(c2=O)Cc2cc3ccccc3nc2-1`, the Potency was 0.0264 µM (active) in test [1]; 0.59 µM (active) in test [2]; 0.166 µM (active) in test [7]; 0.296 µM (active) in [8]; 0.209 µM (active) in test [3]; 0.833 µM (active) in test [4]. Besides, the figures for the Potency in [6] and in [5] were 0.235 µM (active) and 0.332 µM (active), respectively.

For orientation: viability means a read-out of living cells in per cent, often relative to untreated cells.
